Laboratory results from the supplement of paper PMC10849652.
Targets with a hit are over-represented here; the source holds about 8,800 in all. About 0.5% of all pairs of compound and target were hits. Values without a mark were called inactive.

Tests used:
Assay in all cases: log2 fold change, soluble protein after heating vs DMSO (PISA); higher = thermal stabilisation; K562 lysate, 10 uM; active = over 0.2 and 3.5 SD of the protein, either way, in both replicates (recomputed)
alvocidib = compound: CN1CC[C@H](c2c(O)cc(O)c3c(=O)cc(-c4ccccc4Cl)oc23)[C@H](O)C1 [alvocidib]
Method in brief: (§1)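 The values are log-two fold changes in thermal stability compared with solvent controls and come from duplicates. They were obtained by TMTpro 16plex LC-MS/MS, with channel sums equalised, on the supernatant after 21,000xg for 90 min. That supernatant came from crude K562 extract at 1 mg/mL protein treated with 10 μM compound for 30 min, heated for 3 min across 48°C-58°C, pooled and brought to 0.5% NP-40 at 4°C.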

Tubastatin A = compound: CN1CCc2c(c3ccccc3n2Cc2ccc(C(=O)NO)cc2)C1 [Tubastatin A]
Method in brief: as §1

[1] = compound: CNC(=O)C1=CC=CC=C1NC2=NC(=NC=C2Cl)NC3=C(C=C(C=C3)N4CCOCC4)OC
Method in brief: as §1

defactinib = compound: CNC(=O)c1ccc(Nc2ncc(C(F)(F)F)c(NCc3nccnc3N(C)S(C)(=O)=O)n2)cc1 [defactinib]
Method in brief: as §1

[2] = compound: CNc1nc(-c2ccc3c(N)n[nH]c3c2)cc(N2C[C@@H](C(=O)NC3CCCCC3)CC[C@H]2C)n1
Method in brief: as §1

encorafenib = compound: COC(=O)N[C@@H](C)CNc1nccc(-c2cn(C(C)C)nc2-c2cc(Cl)cc(NS(C)(=O)=O)c2F)n1 [encorafenib]
Method in brief: as §1

[3] = compound: COC(=O)[C@H](CCSC)NC(=O)C1=C(C=C(C=C1)NC[C@H](CS)N)C2=CC=CC=C2
Method in brief: as §1

alisertib = compound: COc1cc(Nc2ncc3c(n2)-c2ccc(Cl)cc2C(c2c(F)cccc2OC)=NC3)ccc1C(=O)O [alisertib]
Method in brief: as §1

[4] = compound: COc1cc2nc(-c3cc(F)ccc3O)nc(N[C@@H]3CNC[C@H]3C(C)(C)O)c2cc1OC
Method in brief: as §1

gefitinib = compound: COc1cc2ncnc(Nc3ccc(F)c(Cl)c3)c2cc1OCCCN1CCOCC1 [gefitinib]
Method in brief: as §1

Sequence of UniProt Q08380 (Q08380 whole entry, looked up): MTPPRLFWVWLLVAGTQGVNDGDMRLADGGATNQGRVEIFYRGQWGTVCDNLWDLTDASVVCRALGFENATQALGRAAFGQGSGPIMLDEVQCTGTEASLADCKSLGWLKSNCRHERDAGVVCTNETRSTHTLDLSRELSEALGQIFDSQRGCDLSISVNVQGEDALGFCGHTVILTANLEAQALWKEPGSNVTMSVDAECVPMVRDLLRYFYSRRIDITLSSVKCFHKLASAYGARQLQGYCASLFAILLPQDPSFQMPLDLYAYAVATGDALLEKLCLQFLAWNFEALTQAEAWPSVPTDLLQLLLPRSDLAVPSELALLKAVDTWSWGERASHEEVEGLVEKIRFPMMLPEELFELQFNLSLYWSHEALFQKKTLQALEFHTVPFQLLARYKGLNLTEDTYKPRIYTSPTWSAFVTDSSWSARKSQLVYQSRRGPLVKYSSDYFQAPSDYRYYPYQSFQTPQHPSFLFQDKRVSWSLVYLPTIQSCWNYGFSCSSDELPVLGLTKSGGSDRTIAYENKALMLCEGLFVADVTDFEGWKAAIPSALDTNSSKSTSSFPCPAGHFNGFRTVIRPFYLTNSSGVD
Sequence of UniProt Q9BTE3 (Q9BTE3 whole entry, looked up): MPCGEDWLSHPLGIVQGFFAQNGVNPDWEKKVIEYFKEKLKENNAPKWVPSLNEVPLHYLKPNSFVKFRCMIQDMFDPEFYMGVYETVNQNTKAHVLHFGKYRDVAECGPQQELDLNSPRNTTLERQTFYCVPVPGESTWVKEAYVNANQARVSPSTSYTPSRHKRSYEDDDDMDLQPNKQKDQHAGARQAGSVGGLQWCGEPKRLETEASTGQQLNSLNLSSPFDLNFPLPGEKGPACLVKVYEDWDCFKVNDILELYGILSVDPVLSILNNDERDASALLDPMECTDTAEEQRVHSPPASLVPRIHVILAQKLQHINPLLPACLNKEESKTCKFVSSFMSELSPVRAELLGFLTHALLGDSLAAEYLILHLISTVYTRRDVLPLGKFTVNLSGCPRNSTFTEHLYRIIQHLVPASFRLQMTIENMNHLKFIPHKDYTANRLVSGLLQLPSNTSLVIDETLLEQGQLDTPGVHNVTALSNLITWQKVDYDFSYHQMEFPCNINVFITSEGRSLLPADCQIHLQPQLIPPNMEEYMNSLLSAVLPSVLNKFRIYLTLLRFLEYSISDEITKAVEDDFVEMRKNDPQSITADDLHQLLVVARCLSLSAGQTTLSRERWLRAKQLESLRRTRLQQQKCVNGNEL
Sequence of UniProt A1L020 (A1L020 whole entry, looked up): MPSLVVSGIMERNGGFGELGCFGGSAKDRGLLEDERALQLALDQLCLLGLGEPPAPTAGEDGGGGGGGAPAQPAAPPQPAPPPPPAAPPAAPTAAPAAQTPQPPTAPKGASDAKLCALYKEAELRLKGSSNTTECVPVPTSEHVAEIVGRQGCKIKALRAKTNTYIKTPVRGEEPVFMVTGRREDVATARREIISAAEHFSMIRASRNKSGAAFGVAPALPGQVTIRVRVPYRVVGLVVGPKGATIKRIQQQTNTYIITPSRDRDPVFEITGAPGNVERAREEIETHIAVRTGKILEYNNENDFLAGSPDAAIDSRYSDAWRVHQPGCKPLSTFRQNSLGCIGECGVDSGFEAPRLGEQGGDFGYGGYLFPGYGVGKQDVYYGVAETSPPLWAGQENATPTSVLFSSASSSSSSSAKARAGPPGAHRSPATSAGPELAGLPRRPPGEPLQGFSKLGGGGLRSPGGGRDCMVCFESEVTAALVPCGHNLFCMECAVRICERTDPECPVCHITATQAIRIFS
Sequence of UniProt Q16553 (Q16553 whole entry, looked up): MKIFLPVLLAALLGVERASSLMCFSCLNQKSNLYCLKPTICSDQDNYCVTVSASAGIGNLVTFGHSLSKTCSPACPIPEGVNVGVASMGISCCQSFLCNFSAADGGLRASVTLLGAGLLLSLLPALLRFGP
Sequence of UniProt P10620 (P10620 whole entry, looked up): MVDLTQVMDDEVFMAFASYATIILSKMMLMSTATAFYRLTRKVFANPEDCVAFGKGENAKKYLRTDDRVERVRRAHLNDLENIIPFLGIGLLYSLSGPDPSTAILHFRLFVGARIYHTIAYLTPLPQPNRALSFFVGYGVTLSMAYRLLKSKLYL
Sequence of UniProt P53778 (P53778 whole entry, looked up): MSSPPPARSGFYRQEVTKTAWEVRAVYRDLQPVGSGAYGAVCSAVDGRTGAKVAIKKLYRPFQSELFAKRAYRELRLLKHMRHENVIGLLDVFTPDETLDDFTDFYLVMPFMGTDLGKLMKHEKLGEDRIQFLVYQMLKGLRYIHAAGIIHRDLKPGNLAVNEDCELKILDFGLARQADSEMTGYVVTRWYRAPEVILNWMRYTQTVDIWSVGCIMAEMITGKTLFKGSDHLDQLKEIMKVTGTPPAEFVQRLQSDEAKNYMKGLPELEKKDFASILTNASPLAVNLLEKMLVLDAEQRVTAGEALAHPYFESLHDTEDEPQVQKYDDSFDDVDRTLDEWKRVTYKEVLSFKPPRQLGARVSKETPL
Sequence of UniProt Q9Y4F3 (Q9Y4F3 whole entry, looked up): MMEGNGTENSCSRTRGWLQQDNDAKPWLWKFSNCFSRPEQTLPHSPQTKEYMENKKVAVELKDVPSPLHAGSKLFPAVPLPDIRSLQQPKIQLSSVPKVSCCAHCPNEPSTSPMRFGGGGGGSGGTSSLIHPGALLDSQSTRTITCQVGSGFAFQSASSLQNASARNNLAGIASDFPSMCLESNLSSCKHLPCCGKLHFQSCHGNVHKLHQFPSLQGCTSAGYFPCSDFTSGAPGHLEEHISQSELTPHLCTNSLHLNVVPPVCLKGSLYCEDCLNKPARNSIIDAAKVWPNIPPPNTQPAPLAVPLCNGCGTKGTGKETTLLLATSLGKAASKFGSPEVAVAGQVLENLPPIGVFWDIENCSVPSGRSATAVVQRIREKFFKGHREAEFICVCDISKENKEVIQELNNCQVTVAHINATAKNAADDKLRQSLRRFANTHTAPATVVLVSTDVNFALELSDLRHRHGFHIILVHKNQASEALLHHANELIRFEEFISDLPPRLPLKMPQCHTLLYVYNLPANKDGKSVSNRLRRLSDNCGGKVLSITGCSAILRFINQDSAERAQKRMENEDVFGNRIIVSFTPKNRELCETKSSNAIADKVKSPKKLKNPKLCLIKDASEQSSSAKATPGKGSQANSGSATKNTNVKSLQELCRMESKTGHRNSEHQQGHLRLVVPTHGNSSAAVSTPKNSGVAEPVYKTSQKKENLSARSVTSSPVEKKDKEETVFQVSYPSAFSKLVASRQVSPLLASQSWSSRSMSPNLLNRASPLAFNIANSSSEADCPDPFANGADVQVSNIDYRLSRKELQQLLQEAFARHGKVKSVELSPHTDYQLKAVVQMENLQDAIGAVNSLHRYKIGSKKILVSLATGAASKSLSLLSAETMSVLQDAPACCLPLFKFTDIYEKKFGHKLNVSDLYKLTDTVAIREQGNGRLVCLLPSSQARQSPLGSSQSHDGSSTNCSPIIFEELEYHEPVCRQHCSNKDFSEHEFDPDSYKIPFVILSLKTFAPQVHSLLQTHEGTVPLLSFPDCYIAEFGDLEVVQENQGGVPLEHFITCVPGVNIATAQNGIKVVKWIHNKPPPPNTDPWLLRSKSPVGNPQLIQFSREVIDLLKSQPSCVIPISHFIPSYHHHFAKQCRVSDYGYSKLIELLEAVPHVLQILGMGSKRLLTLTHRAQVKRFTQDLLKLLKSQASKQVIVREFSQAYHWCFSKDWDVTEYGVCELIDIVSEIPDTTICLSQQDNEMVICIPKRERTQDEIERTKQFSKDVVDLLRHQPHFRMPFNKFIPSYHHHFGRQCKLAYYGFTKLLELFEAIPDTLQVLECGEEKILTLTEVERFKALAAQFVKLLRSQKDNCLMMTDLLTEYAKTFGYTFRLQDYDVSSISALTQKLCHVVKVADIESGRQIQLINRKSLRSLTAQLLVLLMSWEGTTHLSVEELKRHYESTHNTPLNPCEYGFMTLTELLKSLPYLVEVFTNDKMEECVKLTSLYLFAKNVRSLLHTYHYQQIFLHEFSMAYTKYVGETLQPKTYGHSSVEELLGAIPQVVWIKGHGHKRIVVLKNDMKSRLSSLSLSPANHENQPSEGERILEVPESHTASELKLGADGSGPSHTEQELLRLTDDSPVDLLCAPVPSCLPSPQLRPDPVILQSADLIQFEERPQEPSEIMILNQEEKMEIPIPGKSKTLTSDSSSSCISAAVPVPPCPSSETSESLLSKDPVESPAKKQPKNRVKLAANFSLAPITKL
Sequence of UniProt O60337 (O60337 whole entry, looked up): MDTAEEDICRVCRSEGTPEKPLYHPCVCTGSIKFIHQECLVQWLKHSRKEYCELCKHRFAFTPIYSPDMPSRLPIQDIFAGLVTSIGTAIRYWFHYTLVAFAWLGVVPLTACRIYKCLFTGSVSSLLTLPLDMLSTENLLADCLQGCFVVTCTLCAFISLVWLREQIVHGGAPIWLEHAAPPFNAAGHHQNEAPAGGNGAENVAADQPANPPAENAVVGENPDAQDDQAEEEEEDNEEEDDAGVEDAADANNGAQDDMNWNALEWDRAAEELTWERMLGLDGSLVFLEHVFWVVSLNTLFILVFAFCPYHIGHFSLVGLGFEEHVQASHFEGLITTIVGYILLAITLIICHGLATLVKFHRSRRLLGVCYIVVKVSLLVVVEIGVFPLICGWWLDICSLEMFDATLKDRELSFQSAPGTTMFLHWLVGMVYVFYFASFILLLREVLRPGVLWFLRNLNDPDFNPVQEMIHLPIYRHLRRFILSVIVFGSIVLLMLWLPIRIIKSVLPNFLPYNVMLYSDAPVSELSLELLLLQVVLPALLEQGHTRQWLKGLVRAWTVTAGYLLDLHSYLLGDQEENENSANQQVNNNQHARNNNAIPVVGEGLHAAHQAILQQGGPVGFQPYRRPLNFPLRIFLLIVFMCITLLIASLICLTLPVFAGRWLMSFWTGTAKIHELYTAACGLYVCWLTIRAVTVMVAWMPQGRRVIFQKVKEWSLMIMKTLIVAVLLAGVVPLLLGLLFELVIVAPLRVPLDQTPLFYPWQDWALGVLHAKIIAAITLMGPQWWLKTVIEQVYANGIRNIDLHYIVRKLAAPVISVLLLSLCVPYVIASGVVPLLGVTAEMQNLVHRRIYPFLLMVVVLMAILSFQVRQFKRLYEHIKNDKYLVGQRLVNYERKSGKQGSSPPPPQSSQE

| Target | log2 fold change (alvocidib) | log2 fold change (Tubastatin A) | log2 fold change [1] | log2 fold change (defactinib) | log2 fold change [2] | log2 fold change (encorafenib) | log2 fold change [3] | log2 fold change (alisertib) | log2 fold change [4] | log2 fold change (gefitinib) |
| --- | --- | --- | --- | --- | --- | --- | --- | --- | --- | --- |
| KIF4A (UniProt O95239) | 0.006 | -0.145 | 0.022 | 0.006 | 0.005 | -0.014 | 0.154 | -0.041 | -0.035 | -0.018 |
| MGST1 (UniProt P10620) | 0.033 | -0.011 | 0.07 | 0.02 | 0.038 | 0.007 | 0.001 | 0.009 | 0.023 | -0.066 |
| MBOAT2 (UniProt Q6ZWT7) | -0.024 | 0 | 0.079 | 0.002 | -0.025 | 0.156 | -0.073 | -0.003 | 0.034 | 0.064 |
| MARF1 (UniProt Q9Y4F3) | -0.024 | -0.194 | 0.024 | -0.157 | -0.021 | 0.053 | 0.086 | -0.056 | – | 0.02 |
| MITD1 (UniProt Q8WV92) | 0.021 | 0.046 | 0.044 | -0.038 | -0.026 | -0.04 | 0.143 | 0.041 | 0.018 | 0.022 |
| LRRC40 (UniProt Q9H9A6) | -0.009 | -0.089 | 0.019 | 0.013 | -0.012 | 0.021 | -0.038 | 0.031 | -0.008 | 0.001 |
| LRRC9 (UniProt Q6ZRR7) | 0.911 | – | – | -0.056 | – | -0.022 | 0.003 | – | – | – |
| KIFC3 isoform 6 (UniProt Q9BVG8) | -0.786 (active) | – | 0.003 | -0.255 | 0.308 | -0.053 | 0.04 | – | – | – |
| MED28 (UniProt Q9H204) | -0.292 | 0.05 | 0.14 | – | 0.081 | – | – | 0.011 | -0.024 | -0.217 |
| MAP4 isoform 5 (UniProt P27816) | – | 0.077 | 0.087 | -0.086 | 0.138 | -0.051 | -0.025 | 0.047 | -0.028 | 0.039 |
| KIF21A (UniProt H0YI78) | – | – | 0.056 | – | -0.01 | – | – | -0.003 | 0.029 | -0.1 |
| MINDY1 isoform 3 (UniProt Q8N5J2) | – | 0.093 | -0.031 | 0.021 | -0.054 | 0.03 | -0.053 | 0.001 | 0.103 | 0.134 |
| MEX3A (UniProt A1L020) | – | 0.037 | – | -0.068 | 0.037 | – | – | -0.097 | – | 0.207 |
| MRPL27 (UniProt Q9P0M9) | 0.082 | -0.017 | 0.016 | – | -0.028 | -0.047 | 0.008 | -0.019 | 0 | 0.022 |
| MMS22L (UniProt Q6ZRQ5) | 0.068 | – | -0.011 | 0.06 | -0.03 | -0.007 | 0.017 | -0.004 | 0.055 | 0.035 |
| KRAS isoform 2 (UniProt P01116) | – | 0.076 | -0.037 | – | 0.046 | -0.109 | -0.062 | – | 0.019 | – |
| MAPK12 (UniProt P53778) | – | 0.022 | 0.025 | -0.077 | 0.054 | -0.001 | 0.035 | -0.114 | – | -0.057 |
| MRPL22 (UniProt Q9NWU5) | 0.018 | -0.033 | 0.036 | – | – | – | – | -0.003 | -0.052 | -0.051 |
| KLHL12 isoform 2 (UniProt Q53G59) | – | -0.156 | -0.051 | -0.025 | -0.02 | – | – | 0.023 | 0.086 | -0.048 |
| LY6E (UniProt Q16553) | -0.726 | – | – | -0.024 | – | 0.03 | -0.005 | 0.029 | 0.016 | -0.013 |
| MAPK7 (UniProt Q13164) | 0.069 | – | 0.002 | – | – | -0.03 | -0.114 | – | 0.157 | – |

| Target | log2 fold change (alvocidib) | log2 fold change (Tubastatin A) | log2 fold change [1] | log2 fold change (defactinib) | log2 fold change [2] | log2 fold change (encorafenib) | log2 fold change [3] | log2 fold change (alisertib) | log2 fold change [4] | log2 fold change (gefitinib) |
| --- | --- | --- | --- | --- | --- | --- | --- | --- | --- | --- |
| LGALS3BP (UniProt Q08380) | -0.187 | – | -0.234 | -0.133 | -0.571 (active) | 0.023 | 0.082 | -0.074 | 0.092 | 0.019 |
| MME (UniProt P08473) | -0.01 | 0.081 | 0.048 | – | 0.142 | – | – | -0.079 | -0.018 | 0.066 |
| MRC2 (UniProt Q9UBG0) | 0.04 | – | -0.062 | – | 0.05 | 0.031 | -0.301 | -0.075 | – | 0.046 |
| MARCHF6 (UniProt O60337) | 0.07 | – | -0.039 | 0.046 | 0.084 | 0.08 | -0.05 | -0.321 | 0.008 | 0.019 |
| MAPK3 (UniProt H0YEX6) | – | – | – | – | – | – | – | -0.128 | – | -0.016 |
| MAP4K4 isoform 6 (UniProt O95819) | – | 0.024 | -0.067 | – | -0.016 | 0.207 | -0.034 | – | -0.058 | – |
| KRIT1 (UniProt O00522) | – | -0.034 | 0.089 | 0.045 | 0.102 | 0.118 | 0.123 | 0.038 | -0.055 | 0.029 |
| KLC1 isoform 10 (UniProt Q07866) | – | – | 0.147 | – | – | 0.06 | -0.109 | – | – | – |
| LRRIQ1 (UniProt Q96JM4) | – | -0.096 | – | -0.031 | – | – | – | – | -0.037 | – |
| LRP1 (UniProt Q07954) | – | – | – | -0.108 | – | -0.091 | 0.043 | – | 0.034 | – |
| MAP4K4 isoform 3 (UniProt O95819) | – | -0.016 | -0.028 | 0.03 | -0.08 | -0.075 | -0.014 | – | 0.035 | -0.051 |
| LIMK1 (UniProt P53667) | -0.135 | 0 | – | -0.053 | -0.085 | 0.489 (active) | -0.086 | -0.261 | -0.203 | 0.106 |
| LRPPRC (UniProt H7C3W8) | – | – | – | -0.063 | – | – | – | – | – | – |
| LEPROT (UniProt O15243) | 0.006 | 0.01 | 0 | – | – | -0.003 | 0.01 | – | 0.022 | – |
| MRPL30 isoform 2 (UniProt Q8TCC3) | 0.419 (active) | 0.034 | -0.003 | – | -0.002 | -0.049 | -0.034 | -0.033 | -0.003 | -0.013 |
| KMT2B (UniProt Q9UMN6) | – | – | -0.083 | – | 0.246 | 0.127 | -0.008 | – | – | – |
| MAPKAP1 (UniProt Q9BPZ7) | – | -0.125 | -0.119 | – | 0.081 | -0.051 | 0.036 | -0.094 | – | 0.07 |
| MAP3K6 (UniProt O95382) | – | – | – | -0.096 | – | 0.167 | -0.031 | 0.026 | – | -0.022 |
| MCUB (UniProt Q9NWR8) | 0.019 | 0.105 | -0.032 | – | -0.074 | – | – | 0.121 | -0.062 | -0.046 |
| MCMBP isoform 2 (UniProt Q9BTE3) | – | -0.142 | 0.102 | 0.089 | 0.199 | -0.015 | 0.124 | 0.067 | -0.091 | -0.082 |
| METTL21A (UniProt Q8WXB1) | 0.009 | 0.052 | 0.087 | – | 0 | – | – | 0.004 | 0.011 | -0.028 |
